Bioassay records from PubChem.
HCV inhibitor: blocks hepatitis C virus; Huh7.5.1 HCVcc-Cre infection, luciferase reporter, 44 h; Potency, µM (titrated, usually from 41.8 µM), most hits filed as inhibitors; actives 3.4% (n = 340,000); AID 651820
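Antiviral activity was scored by luciferase reporter output from cells infected with HCVcc-Cre (~0.5 moi) in presence of compound, 44 h infection period, cells seeded 1,000/well 4 h prior.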
HCMV antiviral: human cytomegalovirus inhibition; HFF cells, HCMV-luciferase reporter, 72 h; stronger effect = lower value; activity change, negative = inhibition, % at 57.5 µM; actives 4.5% (n = 410,000); AID 1259415; in the data active means activity change below about -60%; inconclusive means no clear call, values can overlap the other calls; inactive means above about -39%
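Luciferase read-out from HCMV-luciferase-infected HFFs (MOI 1 PFU/cell) 72 h post infection at 37C; compounds added after 16 h cell attachment; activity normalized between buffer-only basal and Salinomycin (10uM) inhibitor controls.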
Shiga inhibitor: Shiga toxin inhibition; inhibition, % at 38.7 µM; Vero cells, Shiga toxin protein synthesis inhibition reporter; actives 9.2% (n = 290,000); AID 2315; in the data active means inhibition mostly above about 28%, no sharp cut-off; inactive means mostly below about 43%
Pf growth 96h: P. falciparum growth inhibition at 96 hour, primary screen for plastid delayed-death inhibitors. P. falciparum luciferase reporter growth, 96 h. Potency, µM (highest dose often 28.7 µM), usual class: inhibitors. actives 6.9% (n = 320,000)
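Two-generation exposure (96 h) targets delayed-death phenotype. Reporter parasites carrying integrated firefly luciferase, in red cells at 2% hematocrit and 0.05% parasitemia final, kept at 37 C, 5% CO2; luminescence loss indicates inhibition.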
Pf growth 48h: P. falciparum growth inhibition at 48 hours (one generation) | P. falciparum luciferase growth in erythrocytes, 48 h | Potency, µM (highest dose often 28.7 µM), hits mostly inhibitors | actives 5.9% (n = 310,000)
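Read-out is firefly luciferase luminescence from an integrated reporter in P. falciparum, so falling signal marks reduced parasite growth. Infected erythrocytes were at 2% hematocrit and 0.1% parasitemia (final) in Albumax-supplemented RPMI 1640.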
Cycloheximide cs: counter-screen hit for Shiga toxin inhibitors, cycloheximide. actives 12% (n = 300,000). max response, %. cell reporter, cycloheximide protein synthesis inhibition counterscreen. AID 2314; in the data active means max response mostly above about 13%, no sharp cut-off; inactive means mostly below about 14%; further: read at 38.3 µM for the half of the compounds with a filed dose
Of the large screens only hits and unclear results are named; the others gave an inactive call; ! = not active in a repeat. Rows were chosen to be rich in hits. Some 21% of all compounds tested hit in one or more screens of this group. Unless noted, the call rests on the fitted dose curve; in most records, active means well fitted inhibition curve with a large enough effect; inconclusive means small, poorly fitted or top-dose-only effect, or another doubt; inactive means no such curve, though single readings can be large or run the other way.

COc1ccc(N(C(=O)C2COc3ccccc3O2)C(C(=O)NC2CCCCC2)c2ccccc2)cc1OC (stereo unspecified)	HCV inhibitor inconclusive, HCMV antiviral -63, Pf growth 96h inconclusive, Pf growth 48h 7.4µM
CN(C)[C@@H]1C(=O)C(C(N)=O)=C(O)[C@@]2(O)C(=O)C3=C(O)c4c(O)cccc4[C@@](C)(O)C3C[C@@H]12 (stereo partly specified)	Pf growth 96h 2.1µM, Pf growth 48h 7.4µM (no result: Shiga inhibitor, Cycloheximide cs)
COc1ccccc1/C=C/C1(C(=O)NC2CCCC2)CC(=O)N1c1ccc(F)cc1 (stereo unspecified)	HCV inhibitor inconclusive, HCMV antiviral -83, Pf growth 48h 10µM
Cc1cc(NC(=O)C2CCCCC2)ccc1NC(=O)c1ccccc1Cl	HCV inhibitor inconclusive, HCMV antiviral inconclusive
C/C(=N/NC(=O)c1ccc(C)s1)c1cccnc1	Shiga inhibitor 71, Cycloheximide cs 34
COc1c(C)cc(C(=O)C2CCCN(Cc3cccc(O)c3)C2)cc1C (stereo unspecified)	HCV inhibitor 13µM, Pf growth 48h 12µM
Cc1cccc(/C=N/Nc2ccc3ccccc3n2)c1	HCV inhibitor inconclusive
CCOc1ccccc1NC(=O)CSc1nc2ccccc2nc1Cc1ccc(C)cc1	none (no result: HCV inhibitor, Shiga inhibitor, Pf growth 96h, Pf growth 48h, Cycloheximide cs)
CCOC(=O)Cc1csc(NC(=S)NC(=O)c2ccccc2)n1	HCMV antiviral -65.1, Pf growth 48h inconclusive
Cc1ccc(-c2nc3sc(CCNC(=O)c4ccco4)c(C)n3n2)cc1	none (no result: HCV inhibitor, Shiga inhibitor, Pf growth 96h, Pf growth 48h, Cycloheximide cs)
Cc1cccc(C2=Nc3ccccc3N=C(c3cc(Cl)ccc3O)C2)c1	none (no result: HCV inhibitor, Shiga inhibitor, Pf growth 96h, Pf growth 48h, Cycloheximide cs)
Cc1ccc(S(=O)(=O)NCc2ccccn2)c(C)c1C	none
Cc1cccc(NC(=O)N2CCc3c(sc4c3CCCC4)C2c2ccc(F)cc2)c1 (stereo unspecified)	none (no result: HCV inhibitor, Shiga inhibitor, Pf growth 96h, Pf growth 48h, Cycloheximide cs)
O=C(NCCN1CCOCC1)c1cccc(S(=O)(=O)Nc2ccc(Br)cc2)c1	Pf growth 48h inconclusive (no result: Shiga inhibitor, Cycloheximide cs)
CCOC(=O)c1ccccc1NC(=O)c1c2c(nc3ccccc13)C(=O)N(C1CCCCC1)C2	none (no result: HCV inhibitor, Shiga inhibitor, Pf growth 96h, Pf growth 48h, Cycloheximide cs)
C/C(O)=C(\C#N)P(=O)(c1ccccc1)c1ccccc1	Pf growth 96h inconclusive
CC(C)NC(=O)CC(=O)N/N=C/c1ccc(Br)cc1	none
CCc1cccc(NC(=O)Cn2c(=O)n3nc(-c4cccc(F)c4)nc3c3ccccc32)c1	none (no result: HCV inhibitor, Shiga inhibitor, Pf growth 96h, Pf growth 48h, Cycloheximide cs)
Brc1ccc2oc(-c3ccn[nH]3)cc2c1	Shiga inhibitor 119.5, Cycloheximide cs 70.1
O=C(Nc1nccs1)c1ccc2c(c1)OCO2	Shiga inhibitor 64.6, Cycloheximide cs 19.5
CC1=CC2=NC(=O)/C(=C/c3cccs3)C(=N)N2O1	none
C[C@H]1c2cccc(O)c2C(O)=C2C(=O)[C@]3(O)C(O)=C(C(N)=O)C(=O)[C@@H](N(C)C)[C@@H]3[C@@H](O)[C@@H]21	Pf growth 96h 0.74µM, Pf growth 48h 4.7µM, Cycloheximide cs 10! (no result: HCMV antiviral)
COc1ccc(/C=C/C(=O)OCC(=O)NC(C)CCc2ccccc2)cc1OC (stereo unspecified)	none (no result: Shiga inhibitor, Pf growth 96h, Pf growth 48h, Cycloheximide cs)
C=CCn1c(SCc2ccc(Cl)cc2)nc2cc(C(=O)N3CCC(C(N)=O)CC3)ccc2c1=O	HCMV antiviral inconclusive, Pf growth 96h 6.6µM, Pf growth 48h inconclusive
O=C(NCc1cccnc1)c1ccc([N+](=O)[O-])o1	HCV inhibitor inconclusive, HCMV antiviral -85, Pf growth 96h inconclusive, Pf growth 48h 4.1µM, Cycloheximide cs 31
CC[C@H]1CN2CCC1C[C@H]2[C@H](O)c1ccnc2ccc(OC)cc12 (stereo partly specified)	HCMV antiviral -68.3, Pf growth 96h 0.0522µM, Pf growth 48h 0.0928µM (no result: Shiga inhibitor, Cycloheximide cs)
Cc1cc(C)c(S(=O)(=O)Nc2ccc(O)cc2)cc1C	none (no result: HCMV antiviral)
CC1CCCN(CCCNC(=O)C2CC(=O)N(CCc3ccccc3)C2)C1 (stereo unspecified)	Pf growth 96h 15µM
O=c1nc(N/N=C/c2ccccn2)cn[nH]1	HCV inhibitor inconclusive, Shiga inhibitor 125, Pf growth 48h 1µM, Cycloheximide cs 46
COc1ccc(C2(O)C(=O)Nc3ccc(C)cc32)cc1 (stereo unspecified)	none
N#C/C(=C\c1cccnc1)c1ccc(Br)cc1	HCV inhibitor inconclusive, Pf growth 96h inconclusive, Pf growth 48h inconclusive, Cycloheximide cs 47
CCCCCCNc1c([N+](=O)[O-])cc(C)cc1[N+](=O)[O-]	HCMV antiviral -68.9 (no result: Shiga inhibitor, Pf growth 96h, Pf growth 48h, Cycloheximide cs)
COc1cccc2cc(CC(=O)c3ccccc3)c(=O)oc12	Shiga inhibitor 44.4
COC(=O)C1=C(c2cccc3c2S(=O)(=O)c2ccccc2-3)C[C@@H]2CC[C@H]1N2C(=O)N1CCOCC1	Pf growth 96h 6.6µM, Pf growth 48h 10µM (no result: Shiga inhibitor, Cycloheximide cs)
CCn1c(C)csc1=NC(=O)c1ccccc1	Shiga inhibitor 33.7, Cycloheximide cs 28.8
C=CCC[C@@H](Cc1ccc(F)cc1)C(=O)OC[C@@H]1CCCN1C(=O)[C@H](CC=C)CC(=O)N[C@H](CO)Cc1ccccc1	HCV inhibitor 10µM (no result: Shiga inhibitor, Pf growth 96h, Pf growth 48h, Cycloheximide cs)
CCN1CCc2c(sc(NC(=O)Cc3ccccc3)c2C(=O)OC)C1	HCV inhibitor inconclusive, HCMV antiviral inconclusive, Pf growth 48h inconclusive
COc1cc(SC)ccc1C(=O)NCCOc1ccc(F)cc1	Shiga inhibitor 74, Cycloheximide cs 45
CC(=O)Nc1sc2c(c1C#N)CCN(Cc1ccccc1)C2	none
O=C(CSc1nc2ccccc2nc1N1CCOCC1)N1CCN(c2ccccc2)CC1	HCV inhibitor inconclusive, Pf growth 96h inconclusive, Pf growth 48h 9.3µM
COc1ccc(-c2nc(CSCC(=O)NCc3ccccc3Cl)c(C)o2)cc1OC	none (no result: HCV inhibitor, Shiga inhibitor, Pf growth 96h, Pf growth 48h, Cycloheximide cs)
C[C@H](c1ccccc1)N1C[C@@H](COCc2ccccc2)Oc2cccc(F)c2S1(=O)=O	none (no result: HCV inhibitor, Shiga inhibitor, Pf growth 96h, Pf growth 48h, Cycloheximide cs)
O=[N+]([O-])c1nn(-c2ccccc2)n(O)c1=NC1CCN(Cc2ccccc2)CC1	HCV inhibitor 2µM, HCMV antiviral inconclusive, Pf growth 96h inconclusive, Pf growth 48h inconclusive
CCOC(=O)Cc1csc(NC(=O)c2ccc(F)cc2)n1	none
COc1cc(OC)cc(C(=O)NNC(=O)c2cc3c(s2)CCCC3)c1	none
C=CCOCC(O)Cn1c(N2CCCC2)nc2c1c(=O)[nH]c(=O)n2C (stereo unspecified)	Pf growth 96h 6.6µM
COc1ccc(-c2ccc(-c3cc(=O)oc4c(C(C)C)ccc(C)c34)cc2)cc1	none (no result: Pf growth 96h, Pf growth 48h)
CC1CCN(c2oc(-c3ccc(COc4ccc(Cl)cc4)o3)nc2C#N)CC1	none (no result: HCV inhibitor, Shiga inhibitor, Pf growth 96h, Pf growth 48h, Cycloheximide cs)
COCCCNC(=O)c1c(NC(=O)Cc2coc3cc(C)cc(C)c23)sc2c1CCCC2	none (no result: HCV inhibitor, Shiga inhibitor, Pf growth 96h, Pf growth 48h, Cycloheximide cs)
Cn1c(=O)[nH]c(=O)c2c1nc(N1CCCCC1)n2CC(O)COc1ccc([N+](=O)[O-])cc1 (stereo unspecified)	Pf growth 96h 9.3µM
CCc1ccc(NC(=O)CSCc2ccc(C(=O)O)cc2)cc1	none
